Assay outcomes as filed in PubChem.
This is a sample that favours compounds with a hit; in the whole collection about 0.44% have one here.
Epigenetic derep – epigenetic control regulation, reporter derepression. murine LDR cells, GFP reporter derepression, 30 h. Potency, µM (highest dose often 53.9 µM), without a hit: top-dose GFP activation, actives largely listed as activators. actives 0.2% (n = 280,000). AID 1865; also: potency is read from the fitted curve at half-maximal effect; % of control where 0% means no effect; nearly all actives have a fitted effect of over 60% in size
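GFP-positive cell count by laser-scanning cytometry (objects 20–120 um) after 30 h, 37 C compound exposure of murine LDR cells; reporter is CMV-GFP integrated at a silenced locus, inducible by HDAC or DNMT inhibitors.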
PI4K2A inh – PI4K2A (human) kinase inhibition. AID 1346378. Q9BTU6. actives 0.13% (n = 420,000). activity change, negative = inhibition, % at 76.9 µM. purified PI4K2A, ADP-Glo luminescence, 1 h; stronger effect = lower value; in the data active = activity change below about -50%; inconclusive = mostly about -30% to -49%;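 also: -100% = wells without enzyme as full effect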
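ADP-Glo luminescence measured ADP generated by PI4K2A enzyme (4 ug/mL before mixing) with 1.2 mM PI substrate (pre-mix) and 300 microM ATP (pre-mix). Tris pH7.5 buffer with MgCl2, Triton X-100; 1 h reaction at ambient temperature.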
p53 reactivation – mutant p53 re-activation in reporter cells | actives 0.063% (n = 320,000) | H1299 p53-A138V BP100-luciferase reporter, luminescence, 24 h | Potency, µM (highest dose often 92.2 µM), for inactives: at the top dose activity change, positive = activation, hits mostly activators; also: potency is read from the fitted curve at half-maximal effect; % of control where 0% means no effect; nearly all actives have a fitted effect of over 45% in size
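p53-null H1299 cells stably carrying temperature-sensitive p53-A138V and a BP100-luciferase reporter were pinned with compounds (4-point, 1:5 series) and held 24 hrs at 37 deg C. Luminescence was read 10 min after detection reagent.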
Pin1 inh – inhibitors of human Pin1; Q13526; Pin1 FP peptide displacement, HiFluor488, 10 min; actives 0.009% (n = 390,000); Potency, µM (highest dose often 115 µM), for inactives: at the top dose activity, negative = inhibition, usual class: inhibitors; AID 504891; active = well fitted inhibition curve with a large enough effect in the polarisation, with a control signal flat, not every such curve was filed as active; inconclusive = small, poorly fitted or top-dose-only effect, or effect the other way, or a change in a side signal; inactive = no such curve, though single readings can be large or run the other way; the % refers to the polarisation; also: potency is read from the fitted curve at half-maximal effect; % is scaled to controls: 0 for no effect and ±100 for the full control effect
Target sequence (Q13526 whole entry, looked up): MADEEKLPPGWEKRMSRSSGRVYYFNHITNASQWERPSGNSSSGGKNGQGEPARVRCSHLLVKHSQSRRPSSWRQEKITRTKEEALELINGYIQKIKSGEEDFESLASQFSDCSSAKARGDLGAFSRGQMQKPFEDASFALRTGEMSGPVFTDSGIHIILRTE
B2AR arrestin – recruits beta-arrestin to the human beta2-adrenergic receptor. Potency, µM (series often up to 46.1 µM), for the others: at the top dose activation, actives largely listed as activators. AID 492947. actives 0.02% (n = 330,000). beta-arrestin recruitment to beta2AR, cell-based reporter;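 also: potency is read from the fitted curve at half-maximal effect; 0% = DMSO controls and full agonism = EC100 isoproterenol or metaproterenol; nearly all actives have a fitted effect of over 65% in size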
Target sequence (P07550 whole entry, looked up): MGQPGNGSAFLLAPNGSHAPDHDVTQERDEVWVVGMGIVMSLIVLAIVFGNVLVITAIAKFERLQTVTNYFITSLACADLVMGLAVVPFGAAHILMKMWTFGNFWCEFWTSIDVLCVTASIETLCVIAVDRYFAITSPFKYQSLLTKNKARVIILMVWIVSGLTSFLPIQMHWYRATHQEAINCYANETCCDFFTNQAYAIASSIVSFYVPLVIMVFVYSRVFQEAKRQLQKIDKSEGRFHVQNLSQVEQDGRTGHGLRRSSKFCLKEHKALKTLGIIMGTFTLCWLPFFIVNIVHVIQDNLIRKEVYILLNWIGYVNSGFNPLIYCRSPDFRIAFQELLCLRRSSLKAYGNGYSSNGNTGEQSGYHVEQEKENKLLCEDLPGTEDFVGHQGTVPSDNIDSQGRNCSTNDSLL
Giardia killer – Giardia lamblia killing | Giardia lamblia trophozoite viability | activity change, % at 7.66 µM, hits read low | actives 0.15% (n = 340,000) | AID 540267; in the data active = activity change below about -80%; inconclusive = between about -30% and that limit;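 also: parasites exposed to compound for two days anaerobically before the ATP read; % is scaled to controls: 0 for no effect and ±100 for the full control effect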
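Viability, read as ATP luminescence: trophozoites at 100 cells/well, compound added, 48 hrs anaerobic at 37 deg C, then 15-30 min room-temperature development before reading.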
* hit, by the source's call; ? = inconclusive; · = no result shown. Unless noted, calls follow the shape of the dose curve; as a rule, active = well fitted curve in the direction sought with a large enough effect; inconclusive = small, poorly fitted or top-dose-only effect, or another doubt; inactive = no such curve, though single readings can be large; an effect the other way counts as inactive or inconclusive.

SMILES	Epigenetic derep	PI4K2A inh	p53 reactivation	Pin1 inh	B2AR arrestin	Giardia killer
Fc1ccc(-c2cn3ccccc3n2)cc1	·	-12	-1%	0%	-1%	14
Cc1cc2c(s1)c1cnn(Cc3c(F)cc(F)cc3F)c(=O)c1n2C	·	·	·	6%	·	·
CC1(C(=O)N/N=C/c2ccc([N+](=O)[O-])o2)CC1(Br)Br (stereo not drawn)	0%	-1	29%	-6%	-1%	-90*
O=S(=O)(O)c1cc(O)c2c(O)c(N=Nc3cc(Cl)ccc3O)c(S(=O)(=O)O)cc2c1	·	-53*	-12%	?	0%	-3
N#C/C(=C\c1ccc(N2CCCCC2)o1)C(N)=O	7%	6	-3%	?	0%	7
Clc1ccc(-c2nc(-c3ccccn3)no2)cc1Cl	0%	-3	?	-10%	0%	?
Cc1[nH][nH]c(=O)c1C(c1ccc(-c2ccc(Cl)c(C(=O)O)c2)o1)c1c(C)[nH][nH]c1=O	0%	-59*	0%	?	1%	6
CCN(CC)c1ccc2cc(-c3nc4ccccc4[nH]3)c(=O)oc2c1	2.8µM*	-2	33%	?	3%	-108*
O=S(=O)(NC1CCCC(NS(=O)(=O)c2c(F)cccc2F)C1)c1ccc2c(c1)OCCO2 (stereo not drawn)	·	·	·	30%	·	·
Oc1ccc(NCc2ccccc2OCc2ccc(Cl)cc2)cc1	1%	-53*	·	?	·	·
COc1ccc2c3n(nc2c1)CCN=C3c1ccc(Cl)cc1	·	2	8%	4%	0%	-20
Cc1ccccc1NC(=O)/C=C/c1cccs1	5%	-6	6%	-1%	0%	10
CC(C)(Oc1ccc(Cl)cc1)C(=O)OCCCOC(=O)C(C)(C)Oc1ccc(Cl)cc1	·	3	·	·	·	·
O=C(O)c1cccc(-n2cccc2C=C2C(=O)c3ccccc3C2=O)c1	4%	-28	6%	1%	0%	-12
Cc1ccc(C)c(N2CCN(C(=O)C3CCCN(S(=O)(=O)c4cccc5nsnc45)C3)CC2)c1 (stereo not drawn)	-1%	-3	·	16%	·	·
Cc1cc(N2C(=O)c3ccccc3C2=O)n[nH]1	·	·	·	-6%	·	·
COc1ccc(-c2nc(-c3ccccn3)no2)cc1	-1%	-74*	-11%	-1%	0%	-81*
O=C(NN1C(=O)c2ccccc2NC1c1ccoc1)c1ccc([N+](=O)[O-])cc1 (stereo not drawn)	2%	-2	-1%	3%	0%	-2
O=[N+]([O-])c1ccc(N2CCN(Cc3ccc([N+](=O)[O-])o3)CC2)cc1	·	1	·	?	-1%	?
CCOC(=O)C1CCN(C(=O)N2CCOCC2)CC1	0%	-90*	-2%	-4%	0%	-10
O=C(O)Cc1nnc(-c2cc3ccccc3[nH]2)s1	·	·	·	15%	·	·
Cc1ccc(NC(=O)c2ccc([N+](=O)[O-])o2)cc1C	2%	4	-14%	2%	0%	-94*
N#Cc1c(C(F)(F)F)cc(-c2cccs2)nc1SCC(=O)Nc1cccc(Cl)c1	15%	-1	·	?	·	·
O=C(NCCCc1cnc[nH]1)NCCCN(Cc1ccc(Cl)c(Cl)c1)c1ccc(Br)cn1	·	·	·	10%	·	·
CCCCNC(=S)N/N=C1\C(=O)c2cccc3cccc1c23	16%	0	-1%	?	1%	-11
SMILES	Epigenetic derep	PI4K2A inh	p53 reactivation	Pin1 inh	B2AR arrestin	Giardia killer
COCCn1c(C)cc(C2=NNC(=Nc3ccccc3)SC2)c1C	0%	-52*	22%	0%	-1%	-19
CCOC(=O)c1cc(=O)c2c(OCC(COc3cccc4oc(C(=O)OCC)cc(=O)c34)OC(=O)[C@@H](N)CCCCN)cccc2o1	·	-3	·	·	·	·
O=c1[nH]c(/C=C/c2cccc([N+](=O)[O-])c2)c([N+](=O)[O-])c(=O)[nH]1	·	-12	16%	-9%	-1%	-5
CNC(=O)c1c(I)c(NC(C)=O)c(I)c(C(=O)O)c1I	·	4	·	·	·	·
O=C1CCN(CCc2ccccc2)CCN1[C@H](CSc1ccccc1)c1ccccc1	·	-63*	18%	4%	0%	2
Cc1cc2[nH]c3c(c[n+](C)c4ccccc34)c2cc1C	3%	2	-7%	14%	0%	-84*
N=c1n(CC(=O)c2ccc(Br)cc2)c2ccccc2n1Cc1ccccc1	·	-1	0%	4%	0%	39
CCOc1cccc(N)c1	·	-1	3%	-4%	16µM*	33
S=C(Nc1ccccc1)Nc1nc2ccccc2n1CCOc1ccc(Br)cc1	?	1	22µM*	-1%	?	31
O=C(Nc1ccccn1)c1ccc2ccccc2n1	-1%	-2	45µM*	1%	5%	-4
O=C(N1Cc2ccc(Nc3nn4c(=O)c5ccccc5nc4s3)cc2C1)C(F)(F)F	·	·	·	7%	·	·
Cc1[nH]n(-c2ccccc2)c(=O)c1C(c1cc(Cl)ccc1O)c1c(C)[nH]n(-c2ccccc2)c1=O	-1%	-51*	·	-3%	·	·
Cn1nc(-c2ccncc2)nc2c(=O)n(C)c(=O)nc1-2	·	·	·	·	·	-88*
Cc1ncc([N+](=O)[O-])n1CC(C)O (stereo not drawn)	3%	2	6%	3%	-1%	?
N#C/C(=C1\SCC(c2ccccc2Cl)S1)n1ccnc1 (stereo not drawn)	·	-3	·	·	·	·
O=C(N/N=C\c1ccccc1)c1ccccc1-n1cccc1	-1%	3	2%	1%	0%	-1
CC(=O)Nc1ccc(SCC(=O)O)cc1	0%	0	2%	5%	0%	-16
CCN1CCN(C(=O)CCN(CC(C)C)c2nc(-c3cccs3)nc3ccccc23)CC1	·	·	·	-4%	·	·
C/C(=N\NC(=O)c1ccccc1F)c1ccc2c(c1)Nc1ccccc1S2	11µM*	-4	?	?	-1%	2
Cc1ccc(C)c(N2CCN(C(=O)C3CCN(S(=O)(=O)c4cccc5nsnc45)CC3)CC2)c1	-3%	-61*	1%	18%	-1%	28
CC(C)(C)C(=O)N1CCN(c2ccc(NC(=O)c3ccc([N+](=O)[O-])o3)cc2)CC1	·	-2	-10%	0%	0%	-81*
C=CCN1C(=O)/C(=C\C=C2\N(C)c3ccccc3C2(C)C)SC1=S	5µM*	-5	9%	?	-1%	7
COc1ccc(N/C=C2\CCc3ccccc3C2=O)cc1	-5%	-66*	-9%	?	0%	-14
COc1cc(/C=C2/CC/C(=C/c3ccc(O)c(OC)c3)C2=O)ccc1O	25µM*	2	9%	?	0%	-1
CCCCCCOC(=O)NC(=N)c1ccc(NCc2nc3cc(C(=O)N(CCC(=O)OCC)c4ccccn4)ccc3n2C)cc1	·	-1	·	·	·	·
COc1ccc(/C=C2/C(=O)N(c3cccc(F)c3)N=C2C)c(OC)c1	·	-51*	-1%	-8%	0%	-2
Cc1c(/C=N/Nc2nc3ccccc3[nH]2)c2ccccc2n1C	2%	3	-5%	-4%	0%	8
